Results on 63 compounds are retold here after ChEMBL document CHEMBL3988442, “University of Dundee, Small-Polar-MMV Screening Library” (2021).

The campaign covered roughly 48,000 compounds. About 13,000 (27%) showed an effect of 50% or more. The list shows a part of the results.

This test concerns Wolbachia pipientis. The test can be described thus: Anti-Wolbachia Cell-Based Screen. The class given is functional. The arrangement: scale not given: in the data most compounds retested in dose-response had high values. As to conditions: 5 µM.
With `O=C(NC1CCC1)[C@@H]1CCO[C@@H]2CCN(CCc3ccccc3)C[C@H]21.O=C(O)C(F)(F)F`, the “Percent Effect” value amounted to 10.39%.

For `CCn1cc(NC(=O)C2CCN(CC(=O)NCC(C)C)CC2)cn1`, the “Percent Effect” value was determined as 118.6%. With `O=C(NCc1nncn1C1CC1)C1(c2ccc(F)cc2)CCOCC1` the figure was 7.233%; with `Cc1csc(CN2CC(CO)Oc3ccccc32)n1` (stereo not drawn), -31.8%; with `CCS(=O)(=O)NC1CCCN(c2cc(C)ccc2F)C1=O` (stereo not drawn), -7.776%. With `CCOc1ccc(CC(CNC(=O)c2ccoc2C)C(N)=O)cc1` (stereo not drawn) the figure was -14.81%. With `O=C(CN1CCCC(Cn2cncn2)C1)NCCOc1ccccc1` (stereo not drawn) the figure was -8.945%; with `Cc1nccn1-c1ccc(CNS(=O)(=O)N2CCC(C)CC2)cn1`, 2.013%.

In the case of `CCC[C@H]1CN(C(=O)c2cc(-c3cccs3)n(C)n2)C[C@@H]1N`, the “Percent Effect” value is on record as 106.1%. The value for `Cc1ccc(-c2nnc(NC(=O)c3ccn(C)c(=O)c3)[nH]2)s1` was 1.444%; that for `Cc1[nH]ccc1C(=O)N1CCC(c2nnc(Cn3cccn3)n2C)CC1` was -8.959%. As for `COc1ccc(Cc2cccc(C3CCN(C)CC3)n2)cc1`, the “Percent Effect” value was determined as -4.713%.

As for `Cc1ccccc1OCC1CCCN(C(=O)CN(C)C2CCNCC2)C1` (stereo not drawn), the “Percent Effect” value is on record as 4.855%. The value for `COCCN(Cc1ccoc1)C(=O)c1c(F)cccc1F` was 126.9%. The value for `C=C(C)CN(CC)C(=O)CN1CCCC1C(=O)N(C)C` (stereo not drawn) was 1.656%; that for `Cc1ccccc1C(=O)NCc1ccc(N2CCNC(=O)C2)cc1` was 3.423%. The value for `COc1ccccc1N1CCN(C(=O)CCn2ccc(C)n2)CC1` was 112.7%; that for `Nc1nc2c(c(NC(=O)Nc3cccc(Cl)c3)n1)CCCC2` was 7.303%. Take `c1ccc(OCCNC2CCN(c3ncccn3)CC2)cc1`: the “Percent Effect” value is recorded as -7.109%.

For `Cc1ccc(C(=O)N2CCCCC2c2[nH]ncc2S(C)(=O)=O)s1` (stereo not drawn), the “Percent Effect” value is recorded as 77.94%. For the compound `NC(=O)CN(Cc1cccc(Oc2ccccc2)c1)C(=O)C1CC1`, the “Percent Effect” value is reported as 0.4693%. `Cc1nc(C)n(CC2CN(Cc3nc4ccccc4s3)CCO2)n1` (stereo not drawn): the “Percent Effect” value is given as 214.4%. As for `CCc1cc(C(=O)NCC2CCN(Cc3cccc(C)n3)C2)on1` (stereo not drawn), the “Percent Effect” value was 1.32%. Consider `O=C(c1cscn1)N1CCC2(CCCN(CCOc3ccccc3)C2)C1` (stereo not drawn), for which the “Percent Effect” value is 112%. The value for `Cc1n[nH]c(C2CN(Cc3csc(C4CCCCC4)n3)CCO2)n1` (stereo not drawn) was -9.689%; that for `CCc1cnc(CCNC(=O)N2CCCC(c3ncc[nH]3)C2)s1` (stereo not drawn) was -8.688%.

Consider `O=C(CCN1CCCN(c2nccs2)CC1)Nc1ccccc1`, for which the “Percent Effect” value was 4.493%.

For `CN(C)c1ccc(-c2noc([C@@H]3CCCN3)n2)cn1`, the “Percent Effect” value is on record as 4.635%. The value for `CC1(C)CCN1C(=O)c1cc(F)cc2[nH]cnc12` was 96.75%; that for `CCNC(=O)N1CCCC(C(=O)c2cccc(OC(C)C)c2)C1` (stereo not drawn) was 17.22%. The value for `Cc1cc(N(C)C)nc(C2COCCN2Cc2nccn2C)n1` (stereo not drawn) was 106.8%. For the compound `Cc1cnc(N2CCC3(CC2)CC3CNC(=O)C2CCC2)nc1.O=C(O)C(F)(F)F` (stereo not drawn), the “Percent Effect” value is -2.894%. With `Cc1cc(=O)n(CCNS(=O)(=O)c2ccc(F)c(Cl)c2)cn1` the figure was 79.22%; with `CC(C)c1nnc(CN2C(=O)OC[C@@H]2C(C)C)o1`, -6.188%; with `CC(=O)NCCc1cc(N2CCN(C(C)=O)CC2)nc(C2CC2)n1`, -7.517%. The value for `Cc1ccccc1C(=O)NC[C@@H]1CCN(C(=O)CN2CCCC2)C[C@H]1O` was 2.188%. The value for `Cn1cc(C(=O)OCC(N)=O)c(-c2ccc(F)cc2F)n1` was -2.814%.

Turning to `CCc1nc(C2CCCN2c2ncc(Br)cn2)no1` (stereo not drawn), the “Percent Effect” value is given as -1.956%. As for `CN(Cc1ccccn1)C(=O)c1ccc2c(c1O)OC(C)(C)C2`, the “Percent Effect” value is -37.36%. With `CCOC(=O)N1CC(C)=C(C)CN1C(=O)Nc1ccc(Cl)c(Cl)c1` the figure was 122.4%; with `CC(SCc1cc(Br)cc2cccnc12)C(N)=O` (stereo not drawn), -22.01%. The value for `Cc1ccc(-c2nc(CNc3ccc(C(N)=O)c(C)c3)cs2)o1` was 16.54%; that for `CC(CN1CCOCC1)NCC1CCN(c2cnn(C)c(=O)c2)CC1` (stereo not drawn) was -0.8467%; that for `CCOCC1CN(C(=O)Cc2ccccn2)Cc2c1cnn2CC` (stereo not drawn) was -48.51%. With `Cc1cnn(CC2CN(Cc3nccn3C)CCO2)c1` (stereo not drawn) the figure was -4.713%; with `Cc1nc(CNCc2cccc(OC34CCCN(CC3)C4)c2)n[nH]1` (stereo not drawn), 113.3%; with `CC(O)c1cccc(N2CCC3(CCC(=O)N(CC(N)=O)C3)CC2)n1` (stereo not drawn), -13.92%. Take `CC(c1ccc(F)c(F)c1)N(C)CCS(=O)(=O)CCC(N)=O` (stereo not drawn): the “Percent Effect” value was 2.944%. With `CC(c1cccc(O)c1)N(C)S(=O)(=O)c1cccnc1` (stereo not drawn) the figure was -4.431%; with `O=C(O)CCc1cccc(C2CCCN2Cc2cccc(Cl)c2)n1` (stereo not drawn), 91.67%; with `CCN(CC)c1ncccc1CNC(=O)c1cc2nc(C)cc(C)n2n1`, -11.51%. As for `CCCS(=O)(=O)NC1CCN(c2nnc(C)c(C)c2C#N)CC1`, the “Percent Effect” value is recorded as -4.578%.

For the compound `COc1c(CNCc2ccccc2Cn2ccnc2)c(C)nn1C`, the “Percent Effect” value is 97.96%. As for `Cn1nc(C#N)c2c1CN(C(=O)c1ccsc1)CCC2`, the “Percent Effect” value was -3.731%.

Regarding `CCOc1nnc(CN(CC)CC(=O)Nc2c(F)cccc2F)s1`, the “Percent Effect” value stood at 97.11%. The value for `CC1CCN(C(=O)c2ccn(COc3ccc(F)cc3)n2)CC1` was 3.69%; that for `Cc1cccc(SC2CCN(C(=O)CCCn3cnnn3)CC2)c1` was 97.25%. The value for `Cc1cc(C(=O)N2C[C@@H]3COC[C@]3(CN(C)C)C2)c(C)o1.O=C(O)C(F)(F)F` was -9.437%; that for `Cc1ncsc1CN1CC[C@H]2OCC[C@@]2(C(=O)N2CCCO2)C1` was -1.32%; that for `NC(=O)N1CCCN(CC(=O)NCCc2c(F)cccc2F)CC1` was -7.896%. With `C[S+]([O-])c1nncn1CC(=O)c1ccc(Cl)c(Cl)c1` (stereo not drawn) the figure was 17.05%; with `CN(Cc1ccc2nonc2c1)C(=O)c1ccc(C2CCCO2)s1` (stereo not drawn), -9.176%.

Consider `Cc1cc(NCc2cccnc2)n2nc(C)cc2n1`, for which the “Percent Effect” value is listed as 12.04%.
